Assay results from the supplement of paper PMC10670038.
Structures can show the parent of a compound that is named as a salt. ± gives the standard deviation of the averaged measurements. Over roughly 2,000 compounds, “relative cell viability vs DMSO, compound + 0.2 uM CuET” has its median near 1; the lowest 2% begin near 0.25. The sample holds the lowest values, similar compounds and a random draw of the others, so the mix is not that of the screen.

Tested on: TE10
Assay: relative cell viability vs DMSO, compound + 0.2 uM CuET (fraction); TE10 is an esophageal squamous carcinoma line; higher = less cytotoxic
Details: 2 µM; co-treatment: CuET (bis(diethyldithiocarbamate)copper) 0.2 uM; 48 h
Experimental: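 TE10 ESCC cells (1,000/well, 384-well plates) were treated with Selleck bioactive library compounds at 2 uM combined with 0.2 uM CuET (copper diethyldithiocarbamate) for 48 h. Viability was read by CellTiter-Glo and expressed relative to DMSO wells. Two technical replicates (A, B).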

Compound | relative cell viability
CNCc1ccc(-c2[nH]c3cc(F)cc4c3c2CCNC4=O)cc1 | 1.3 ± 0.098
C=C(C)[C@@H]1CC[C@]2(C(=O)O)CC[C@]3(C)[C@H](CC[C@@H]4[C@@]5(C)CC[C@H](O)C(C)(C)[C@@H]5CC[C@]43C)[C@@H]12 [Betulinic acid] | 0.945 ± 0.13
O=[N+]([O-])c1ccc2c(c1)S(=O)(=O)C=C2 [Stattic] | 0.204 ± 0.018
CS(=O)(=O)Nc1ccc([N+](=O)[O-])cc1Oc1ccccc1 [Nimesulide] | 1.08 ± 0.044
CC(C)=CCCC(C)(OC1OC(COC2OCC(O)C(O)C2O)C(O)C(O)C1O)C1CCC2(C)C1C(O)CC1C3(C)CCC(OC4OC(CO)C(O)C(O)C4O)C(C)(C)C3CCC12C (stereo not given) [Gynostemma Extract] | 1.04 ± 0.076
COC(=O)CCSCc1ccc(-c2onc(C)c2NC(=O)OC(C)c2ccccc2Cl)cc1 (stereo not given) | 0.919 ± 0.024
CCCCN1CCCCC1C(=O)Nc1c(C)cccc1C (stereo not given) [Bupivacaine HCl] | 1.03 ± 0.16
CCN=C1N[C@@H]2[C@@H](O)[C@H](O)[C@@H](CO)O[C@@H]2S1 [Thiamet G] | 1.16 ± 0.065
CN1CCc2c(c3ccccc3n2Cc2ccc(C(=O)NO)cc2)C1 [Tubastatin A] | 1.375 ± 0.0024
COc1cc(C(=O)NS(=O)(=O)c2ccccc2C)ccc1Cc1cn(C)c2ccc(NC(=O)OC3CCCC3)cc12 [Zafirlukast] | 1.08 ± 0.019
Cn1cc(CNCC2CCN(c3ncc(C(=O)NO)cn3)CC2)c2ccccc21 | 0.171 ± 0.017
CN1CCc2c(c3ccccc3n2Cc2ccc(C(=O)NO)cc2)C1 [Tubastatin A HCl] | 0.979 ± 0.011
CCCCCCCCCCCCCCCC(=O)OCC(O)C1OC(=O)C(O)=C1O [L-Ascorbyl 6-palmitate] | 1.02 ± 0.04
C[C@@H]1[C@H](O)[C@@H](C)/C=C/C=C/C=C/C=C/C=C/C=C/C=C/[C@H](O[C@@H]2O[C@H](C)[C@@H](O)[C@H](N)[C@@H]2O)C[C@@H]2O[C@](O)(C[C@@H](O)C[C@@H](O)[C@H](O)CC[C@@H](O)C[C@@H](O)CC(=O)O[C@H]1C)C[C@H](O)[C@H]2C(=O)O [Amphotericin B] | 1.13 ± 0.11
COc1c/c(=C2\C=c3ccccc3=N2)[nH]/c1=C\c1[nH]c(C)cc1C [Obatoclax Mesylate (GX15-070)] | 0.354 ± 0.035
Brc1ccc(C2CN3CCSC3=N2)cc1 (single isomer, unassigned; (-)) [(-)-p-Bromotetramisole Oxalate] | 1.33 ± 0.11
Cc1cc(=O)oc2c(C=O)c(O)ccc12 | 1.24 ± 0.086
CN(NC(=O)CC(=O)NN(C)C(=S)c1ccccc1)C(=S)c1ccccc1 [Elesclomol (STA-4783)] | 0.0573 ± 0.0087
O=C(O)CCNC(=O)c1ccccc1 [Betamipron] | 1.014 ± 0.0048
O=C(O)c1ccccc1 [Benzoic Acid] | 1.1 ± 0.072
O=C(Nc1ccc2c(O)cc(S(=O)(=O)O)cc2c1)Nc1ccc2c(O)cc(S(=O)(=O)O)cc2c1 | 1.04 ± 0.058
COc1ccc(Oc2cc(C)c(-c3csc(NC(=O)c4ccncc4)n3)c(C)c2)cc1 | 0.89 ± 0.15
O=C(/C=C/c1ccc(O)c(O)c1)O[C@@H]1C[C@](O)(C(=O)O)C[C@@H](O)[C@H]1O [Chlorogenic Acid] | 1.1 ± 0.11
CC1(C)S[C@@H]2[C@H](NC(=O)[C@H](N)c3ccc(O)cc3)C(=O)N2[C@H]1C(=O)O [Amoxicillin Sodium] | 1.06 ± 0.069
CC1(C)S[C@@H]2[C@H](NC(=O)[C@H](N)c3ccc(O)cc3)C(=O)N2[C@H]1C(=O)O [Amoxicillin] | 0.42 ± 0.49
C=CC(=O)Nc1cccc(Nc2nc(Nc3ccc(OCCOC)cc3)ncc2F)c1 | 0.892 ± 0.11
O=S(=O)(c1ccccc1)N(CC(F)(F)F)c1ccc(C(O)(C(F)(F)F)C(F)(F)F)cc1 | 1 ± 0.084

Compound | relative cell viability
CC(C)(O)C1CCC(C)(C2C(O)CC3(C)C4CC(OC5OC(CO)C(O)C(O)C5O)C5C(C)(C)C(OC6OCC(O)C(O)C6O)CCC56CC46CCC23C)O1 (stereo not given) [Astragaloside A] | 1.15 ± 0.069
OCc1c[nH]c2ccccc12 [Indole-3-carbinol] | 1.1 ± 0.11
O=C(/C=C/c1ccc(CN(CCO)CCc2c[nH]c3ccccc23)cc1)NO [LAQ824 (Dacinostat)] | 0.145 ± 0.0072
O=C(O)CCCc1c[nH]c2ccccc12 [3-Indolebutyric acid (IBA)] | 1.12 ± 0.072
CC1(C)CCCC2(C)C1CCC1(C)OC(=O)CC12 (stereo not given) [Sclareolide] | 1.05 ± 0.085
O=S(=O)(NCCNCC=Cc1ccc(Br)cc1)c1cccc2cnccc12 | 1.12 ± 0.058
CCN(CC)C(=S)SSC(=S)N(CC)CC [Disulfiram] | 0.0338 ± 0.0054
Cn1cc(-c2[nH]c3cc(NC(=O)[C@H](N)C4CCCCC4)cc4c3c2C=NNC4=O)cn1 | 0.702 ± 0.016
NC(=O)C1CCCc2c1[nH]c1ccc(Cl)cc21 (stereo not given) [EX 527 (Selisistat)] | 1.15 ± 0.033
CC(C)c1cc2c(N3CCN(C4=NCC(C)(C)S4)CC3)ncnc2s1 [MI-3 (Menin-MLL Inhibitor)] | 0.972 ± 0.023
CC1(C)CCC2=C(O1)c1ccccc1C(=O)C2=O [Beta-Lapachone] | 0.246 ± 0.051
CC1=CC(=O)c2ccccc2C1=O [Menadione] | 0.671 ± 0.13
C=CC(=O)Nc1cc(Nc2nccc(-c3c[nH]c4ccccc34)n2)c(OC)cc1N(C)CCN(C)C | 0.476 ± 0.0093
Cc1ccc(-n2[nH]c(C)c(N=Nc3cccc(-c4cccc(C(=O)O)c4)c3O)c2=O)cc1C [Eltrombopag] | 1.04 ± 0.1
Cc1ccc(-n2[nH]c(C)c(N=Nc3cccc(-c4cccc(C(=O)O)c4)c3O)c2=O)cc1C [Eltrombopag Olamine] | 1.145 ± 0.0091
OC(CC1c2ccccc2-c2cncn21)C1CCCCC1 (stereo not given) | 1.13 ± 0.055
C#Cc1cccc(Nc2ncnc3cc(OCCOC)c(OCCO)cc23)c1 | 1.02 ± 0.013
C#Cc1cccc(Nc2ncnc3cc(OCCOC)c(OCCOC)cc23)c1 [Erlotinib HCl (OSI-744)] | 1.18 ± 0.1
C#Cc1cccc(Nc2ncnc3cc(OC)c(OCCCCCCC(=O)NO)cc23)c1 | 0.182 ± 0.024
C#Cc1cccc(Nc2ncnc3cc(OCCOC)c(OCCOC)cc23)c1 [Erlotinib] | 0.996 ± 0.091
CN(C)C(=O)c1ccc(S(=O)(=O)c2ccc(NC(=O)C(C)(O)C(F)(F)F)c(Cl)c2)cc1 (stereo not given) | 1.2 ± 0.14
CCc1cnn2c(NCc3ccc[n+]([O-])c3)cc(N3CCCC[C@H]3CCO)nc12 | 0.842 ± 0.12
COCC[n+]1c2c(n(Cc3cnccn3)c1C)C(=O)c1ccccc1C2=O [YM155 (Sepantronium Bromide)] | 0.111 ± 0.0058
CCCCCCCCCCCCCCCc1cccc(O)c1C(=O)O [Anacardic Acid] | 1.26 ± 0.019
CC1(C)Cc2c(-c3ccccc3)c(-c3ccc(Cl)cc3)c(CC(=O)O)n2C1 [Licofelone] | 1.17 ± 0.023
N#Cc1ccc2[nH]c(O)c(-c3ccc(CN4CCOCC4)cn3)c2c1 | 1.4 ± 0.13
Cc1nc2ccc(-n3ncc(C(=O)c4cc5ccccc5[nH]4)c3N)cc2[nH]1 | 0.987 ± 0.053

Compound | relative cell viability
Clc1ccc(NN=C(c2ccccc2)c2ccccn2)nc1 | 0.03199 ± 0.00018
O=C(Nc1cccc(Cl)c1)c1ccccn1 | 1.24 ± 0.1
CN(C)C(=S)NN=C(c1ccccn1)c1ccccn1 | 0.943 ± 0.047
CC(=O)N[C@@H](CC(C)C)C(=O)N[C@@H](CC(C)C)C(=O)N[C@H](C=O)CCCNC(=N)N [Leupeptin Hemisulfate] | 1.16 ± 0.025
N#CC(=Cc1ccc(-c2cc(Cl)ccc2Cl)o1)C(=O)Nc1cccc2ncccc12 | 1.06 ± 0.03
COc1cc(C=CC(=O)N2CCC=CC2=O)cc(OC)c1OC [Piperlongumine] | 0.392 ± 0.035
CC(NC(=O)Cc1cc(F)cc(F)c1)C(=O)NC1C(=O)N(C)c2ccccc2-c2ccccc21 (stereo not given) | 0.97 ± 0.13
CC1=NN(c2ccc(C(=O)O)cc2)C(=O)C1=Cc1ccc(-c2cc(C)c(C)cc2[N+](=O)[O-])o1 | 0.872 ± 0.091
Cc1nc(-c2cn3c(n2)-c2ccc(-c4cnn(C(C)(C)C(N)=O)c4)cc2OCC3)n(C(C)C)n1 | 0.675 ± 0.072
OCc1ccc(-c2ccc(-c3ccc(CO)s3)o2)s1 | 0.225 ± 0.01
CC(=O)OCC(=O)[C@@]12N=C(C)O[C@@H]1C[C@H]1[C@@H]3CCC4=CC(=O)C=C[C@]4(C)[C@H]3[C@@H](O)C[C@@]12C [Deflazacort] | 1.03 ± 0.012
CCOc1nc2cccc(C(=O)O)c2n1Cc1ccc(-c2ccccc2-c2nnn[nH]2)cc1 [Candesartan] | 1.06 ± 0.031
CN(C)Cc1cccc(N=C(c2ccccc2)c2c(O)[nH]c3cc(C(N)=O)ccc23)c1 | 0.952 ± 0.014
Cc1[nH]c2ccccc2c1C1=C(NCCc2ccc(F)cc2)C(=O)N(C)C1=O | 1.17 ± 0.023
Cc1[nH]c2ccccc2c1CCNCc1ccc(/C=C/C(=O)NO)cc1 [Panobinostat (LBH589)] | 0.151 ± 0.0045
Cc1[nH]c2ccccc2c1CCNC(=O)c1cccs1 | 1.01 ± 0.15
COc1c(O)cc2c(c1O)[C@@H]1O[C@H](CO)[C@@H](O)[C@H](O)[C@H]1OC2=O [Bergenin] | 1.18 ± 0.021
CN1CCC(NC(=O)c2cc(-c3c(O)cc(O)cc3Oc3ccc([N+](=O)[O-])cc3)on2)CC1 | 0.6427 ± 0.0019
NC1CC1c1ccc(-c2cccc(O)c2)cc1 (stereo not given) | 1.13 ± 0.036
O=C(C=Cc1ccccc1)NC(NC(=S)Nc1ccc(Cl)cc1)C(Cl)(Cl)Cl (stereo not given) | 0.908 ± 0.014
Cn1cc(/C=C/C(=O)c2cccc(F)c2)cc1/C=C/C(=O)NO | 0.872 ± 0.12
O=C(/C=C/c1cccc(S(=O)(=O)Nc2ccccc2)c1)NO [Belinostat (PXD101)] | 0.195 ± 0.017
COC1C(O)CC(=O)OC(C)CC=CC=CC(OC2CCC(N(C)C)C(C)O2)C(C)CC(CC=O)C1OC1OC(C)C(OC2CC(C)(O)C(O)C(C)O2)C(N(C)C)C1O (stereo not given) [Spiramycin] | 1.11 ± 0.0071
COC(=O)CC(NC(=O)C(C)NC(=O)C(NC(=O)OCc1ccccc1)C(C)C)C(=O)CF (stereo not given) | 1.3 ± 0.057
CCCCc1nc2cc(/C=C/C(=O)NO)ccc2n1CCN(CC)CC [Pracinostat (SB939)] | 0.2435 ± 0.00015
CN(C)Cc1ccc(S(=O)(=O)n2ccc(/C=C/C(=O)NO)c2)cc1 [Resminostat] | 0.848 ± 0.19
